Screening results (PubChem)
The list is not random: actives were taken first. Their share in the collection is about 21%.
ELG1 DNA repair: qHTS screen for small molecules that inhibit ELG1-dependent DNA repair in human embryonic kidney (HEK293T) cells expressing luciferase-tagged ELG1; Potency, µM (series often up to 46.1 µM), actives largely listed as inhibitors; 2.3% of 330,000 active; HEK293T ELG1-luciferase reporter, luminescence, 16 h; DNA damage induced by 5-fluorouridine; further: nearly all actives have a fitted effect of over 55% in size
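Overnight (16 hr) co-exposure of 2,000 cells/well to 5-fluorouridine and compound at 37 °C preceded detection. Luciferase was quantified via ONE-Glo luminescence; loss of signal denotes inhibition.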
RORgamma inh: qHTS for inhibitors of ROR gamma transcriptional activity. Nuclear receptor ROR-gamma (Mus musculus), P51450. Drosophila S2 Gal4-RORgamma UAS-luciferase reporter, 20 h. Potency, µM (top dose mostly 53.6 µM), most hits filed as inhibitors. 5.4% of 310,000 active; further: nearly all actives have a fitted effect of over 60% in size
Target sequence (P51450 whole entry, looked up, the tested form may be a part): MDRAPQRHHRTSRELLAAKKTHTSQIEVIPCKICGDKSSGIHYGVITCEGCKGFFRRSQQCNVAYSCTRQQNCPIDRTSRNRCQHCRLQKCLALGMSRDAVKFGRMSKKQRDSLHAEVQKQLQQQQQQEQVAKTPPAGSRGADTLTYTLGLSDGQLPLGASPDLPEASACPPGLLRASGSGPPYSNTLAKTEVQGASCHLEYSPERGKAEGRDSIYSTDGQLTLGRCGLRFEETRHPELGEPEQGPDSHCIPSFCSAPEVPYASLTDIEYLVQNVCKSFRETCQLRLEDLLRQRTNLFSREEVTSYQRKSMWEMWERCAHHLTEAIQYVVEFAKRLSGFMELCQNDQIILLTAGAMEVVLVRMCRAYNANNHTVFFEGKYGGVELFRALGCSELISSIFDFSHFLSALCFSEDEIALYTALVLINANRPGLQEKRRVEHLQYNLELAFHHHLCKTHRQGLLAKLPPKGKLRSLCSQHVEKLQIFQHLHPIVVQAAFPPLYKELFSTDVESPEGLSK
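Compounds are pin-transferred onto Drosophila Schneider cells expressing a copper-inducible Gal4–ROR gamma transactivation domain fusion. After 1 hr, copper sulfate is added to 700 uM final; luciferase is read 20 hr later.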
VP16 counter: VP16 counterscreen qHTS for inhibitors of ROR gamma transcriptional activity. Drosophila S2 Gal4-VP16 UAS-luciferase, luminescence, 20 h. 3.5% of 310,000 active. Potency, µM (titrated, usually from 53.6 µM), actives largely listed as inhibitors;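 further: Gal4-VP16 expression switched on by copper sulfate through the metallothionein promoter; nearly all actives have a fitted effect of over 50% in size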
TDP1 cell noCPT: qHTS for Inhibitors of human tyrosyl-DNA phosphodiesterase 1 (TDP1): qHTS in cells in absence of CPT; DT40 Tdp1-/- hTDP1 cells, no CPT, ATP luminescence, 48 h; Potency, µM (titrated, usually from 46.2 µM), usual class: inhibitors; 15% of 420,000 active; AID 686978, 2013; further: nearly all actives have a fitted effect of over 55% in size
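Growth kinetics read by CellTiter-Glo luminescence after ≥48 hr at 37 °C. Cells: DT40 Tdp1-/- stably carrying human TDP1, 400 per well, compound exposure in the absence of CPT (DMSO vehicle).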
IL1B secr inh: qHTS for Inhibitors of Inflammasome Signaling: IL-1-beta AlphaLISA Primary Screen; activity change, % at 57.5 µM; THP-1 LPS/ATP IL-1B secretion, AlphaLISA, 16 h; stronger effect = lower value; 4.7% of 360,000 active; in the data active means activity change below about -50%; inconclusive means mostly about -30% to -49%
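THP-1 cells pretreated 1 hr with compounds (up to 57.5 uM final), then stimulated with LPS (250 ng/mL final) plus ATP (1.25 mM final); secreted IL-1B measured by AlphaLISA after 16 hr, decreased signal indicating inhibition.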
DT40 TDP1 CPT: qHTS for Inhibitors of human tyrosyl-DNA phosphodiesterase 1 (TDP1): qHTS in cells in presence of CPT; 12% of 420,000 active; Potency, µM (titrated, usually from 46.2 µM), hits mostly inhibitors; chicken DT40 Tdp1-/-;hTDP1 cells + 20 nM CPT, ATP luminescence, 48 h; further: nearly all actives have a fitted effect of over 55% in size
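Chicken DT40 Tdp1-/- cells complemented with human TDP1, 400 cells/well, exposed to compounds plus 20 nM camptothecin for at least 48 h at 37 C; viability read as ATP content by CellTiter-Glo luminescence.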
Numbers stand for hits; . = inactive; ? = inconclusive; / = no result shown; ! = not confirmed by another sample; [ ] = dose if it differs, or a comment. Unless noted, the call rests on the fitted dose curve; in most records, active means well fitted curve in the direction sought with a large enough effect; inconclusive means small, poorly fitted or top-dose-only effect, or another doubt; inactive means no such curve, though single readings can be large; an effect the other way counts as inactive or inconclusive.

SMILES	ELG1 DNA repair	RORgamma inh	VP16 counter	TDP1 cell noCPT	IL1B secr inh	DT40 TDP1 CPT
COc1cccc(N2C(=O)/C(=C/c3ccc(C)o3)C(=O)NC2=S)c1	.	.	.	14.6µM	.	14.6µM
O=C(N/N=C/c1cccnc1)c1ccc(NC(=O)C(c2ccccc2)c2ccccc2)cc1	?	.	6.3µM	12µM	.	7.3µM
CC(C)c1cccc(O)c(=O)c1	?	2µM	2.82µM!	22.4µM	.	6.51µM!
CC(C)(C)c1cc([N+](=O)[O-])cc(C(C)(C)C)c1O	?	14.1µM	4.47µM	5.17µM	.	10.3µM
O=C(Cn1c(NCCCl)nc2ccccc21)c1ccc(Br)cc1	/	/	/	?	.	?
CCCc1cc2c(n1CCO)C(C)C1CN(C(=O)c3ccccc3)C(C)(C(=O)OC)C21 (stereo unspecified)	/	.	.	/	/	/
CC12CCCCC1=[N+]([O-])CN2O (stereo unspecified)	.	.[0.365 µM]	/	.	.	.
Cc1ccc(NC(=O)COC(=O)/C=C/c2ccco2)cc1S(=O)(=O)N(C)C	.	.	?	.	.	.
Cc1cc2ccccc2n1CCNC(=O)COc1ccccc1	.	.	.	?	.	?
O=Nc1c(O)c2ccccc2c2ccccc12	/	/	/	3.26µM	-76.4	1.84µM
COP(=S)(OC)Oc1ccc([N+](=O)[O-])c(C)c1	/	.	.	/	/	/
CC1C(=O)OC2CCN3CC4OC4(COC(=O)C(C)(O)C1(C)O)C23 (stereo unspecified)	/	/	/	.	.	.
N/C(=N\[N+](=O)[O-])N/N=C/c1ccc(O)cc1	.	.	.	.	.	.
Cc1ccc(/C=C2\C(=O)NC(=S)N(c3ccc(F)cc3)C2=O)o1	.	?	.	14.6µM	.	7.31µM
Nc1ccc(N=Nc2ccccc2)cc1	?	.	.	?	.	.
Cc1nn(Cc2ccc(Cl)cc2Cl)c(Cl)c1C(=O)NC1CCCc2ccccc21 (stereo unspecified)	?	.	.	12µM	.	16µM
Cc1cccc(N2CCN(C(=O)CCNS(=O)(=O)c3ccc4c(c3)oc(=O)n4C)CC2)c1C	?	.	.	16.4µM	-67.3	?
CCNCC	/	.	.	/	/	/
N/C(=N\[N+](=O)[O-])N1CCN(C(=O)c2ccccn2)CC1	.	.	.	.	.	.
Nc1c(C(=O)Nc2ccc(Cl)cc2)sc2nc3c(cc12)N1CCC3CC1	/	/	/	16µM	/	?
Clc1ccc(CSc2nnc(-c3ccccn3)n2Cc2ccco2)cc1Cl	/	/	/	?	.	?
COC(=O)C1=C(c2ccccc2OCc2ccccc2)C[C@@H]2CC[C@H]1N2C(=O)NCc1ccc(OC)c(OC)c1	.	/	/	20.6µM	.	16.4µM
Nc1c(C(=O)NCCCc2ccccc2)c2nc3ccccc3nc2n1Cc1cccs1	14.6µM	?	?	?	.	?
Cc1ccc(Cn2cccc(C(=O)Nc3nc4ccc(C)cc4s3)c2=O)cc1	/	/	/	.	/	.
Cc1ccc(S(=O)(=O)NCC(=O)OCC(=O)N2N=C(c3ccc(Cl)cc3)CC2c2ccco2)cc1C (stereo unspecified)	.	.	.	23.1µM	.	?
CCCN(CCC)c1c([N+](=O)[O-])cc(C(F)(F)F)cc1[N+](=O)[O-]	/	.	.	.	/	.
CCN(CC)c1ccc(/C=C/[N+](=O)[O-])cc1	?	8.91µM	.	16.4µM	.	?
[N-]=[N+]=NCCN1CCC(O)CCC1=O (stereo unspecified)	.	.	.	.	.	.
